# Measured values reported in PubChem BioAssay.
# Calls of active or inactive are those of the source.
# System: not listed separately
# Experiment: Plasmodium falciparum growth inhibition, primary screen, strain 3D7, DAPI fluorescence, 100 nL (AID 1184);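 note: parasites grown inside human red blood cells in medium with human serum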
# Conditions: P. falciparum 3D7 growth, 3 d, higher = more signal
row,SMILES,z-score
1,N#Cc1ccc(NN2C(C(O)c3cccc4ccccc34)C=CC3C(=O)N(c4ccccc4)C(=O)C32)cc1 (configuration not stated),-0.0446
2,COC(=O)C1=CCC(c2cccc(Cl)c2)O1 (configuration not stated),-0.539
3,COCCCNC(=O)[C@@]1(CCS(=O)(=O)c2ccccc2)N=C(c2ccc(OCCCO)cc2)O[C@H]1c1ccccc1,-1.62
4,COCCOC(=O)N1C(=O)[C@@]2(c3cc(C#Cc4ccc(OC)cc4)ccc31)[C@H](C(=O)N1CCN(c3ncccn3)CC1)[C@H]1C(=O)O[C@H](c3ccccc3)[C@H](c3ccccc3)N1[C@@H]2c1ccc(OCCO)cc1,-1.49
5,CN(C)CCCNC(=O)[C@@H]1c2ccccc2C(=O)N(Cc2cc(F)cc(C(F)(F)F)c2)[C@H]1c1ccc(CO)cc1,-0.1
6,CCCC[C@@H](O)C1=C(C)C[C@H]2C(=O)N(Cc3ccccc3)C(=O)[C@H]2[C@H]1CO,-0.224
7,CC(C)OC(=O)C=C1C[C@@H](c2ccc(C#N)cc2)O[C@@H](c2ccc(C#N)cc2)O1,-0.868
8,CN1C(=O)C2C(C1=O)C1C=C(CCCO)C2C(c2ccc(CN3CCCC3)cc2)N1C (configuration not stated),-1.27
9,COc1ccccc1CN1C(=O)c2ccccc2[C@@H](C(=O)NCC(F)(F)F)[C@@H]1c1ccc(CO)cc1,-1.19

# Biological target: Homeobox protein Hox-A13 (Mus musculus) (UniProt Q62424)
# Experiment: inhibitors of HoxA13-DNA binding, primary screen, biochemical, fluorescence polarization, labeled oligonucleotide (AID 1185)
# Conditions: 15 min, higher = more signal, called active from +8 up or from −8 down
# Sequence of Homeobox protein Hox-A13 (Mus musculus) (Q62424 whole entry, looked up): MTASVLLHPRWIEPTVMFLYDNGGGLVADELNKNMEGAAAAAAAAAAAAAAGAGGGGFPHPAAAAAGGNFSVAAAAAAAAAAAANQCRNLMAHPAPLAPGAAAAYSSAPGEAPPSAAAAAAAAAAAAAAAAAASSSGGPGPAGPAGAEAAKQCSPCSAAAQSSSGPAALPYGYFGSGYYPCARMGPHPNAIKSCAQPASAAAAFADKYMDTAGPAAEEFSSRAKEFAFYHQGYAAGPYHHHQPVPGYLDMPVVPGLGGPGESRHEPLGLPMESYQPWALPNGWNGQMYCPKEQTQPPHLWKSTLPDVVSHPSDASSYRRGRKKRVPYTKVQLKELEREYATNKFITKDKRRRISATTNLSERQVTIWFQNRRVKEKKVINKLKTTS
row,SMILES,z-score
1,CCOC(=O)C[C@H]1[C@H](OC(=O)c2ccc(C(=O)c3ccccc3)cc2)[C@@H](NC(=O)c2ccc(-c3ccccc3)cc2)c2cc(OCCCO)ccc2N1C(=O)c1ccc2ccccc2n1,-0.834 (inactive)
2,CN(C)c1ccc(C(O)C2C=CC3C(=O)N(c4ccccc4)C(=O)C3N2Nc2ccccc2F)cc1 (configuration not stated),-5.07 (inactive)
3,CCCCCN1CC=CC23O[C@@H]4C=CCOC(=O)[C@@H]4[C@H]2C(=O)N(CCCCCCO)[C@@H]3C1=O (some centres not stated),-4.08 (inactive)
4,C=C(COC)/C(=C/C[C@H](OC(=O)c1ccncc1)c1ccc(CO)o1)c1cc(C(=O)OC)ccc1OC,-5.06 (inactive)
5,Cn1cccc1C(O)C1C=CC2C(=O)NC(=O)C2N1Nc1ccccn1 (configuration not stated),-5.35 (inactive)
6,CC(C)N1CC=CC23O[C@@H]4C=CCCOC(=O)C4[C@H]2C(=O)N(CCCCCCO)[C@@H]3C1=O (some centres not stated),-2.29 (inactive)
7,O=C1c2ccccc2[C@@]2(Cc3ccccc3N(C3CC3)C2=O)[C@H](c2ccc(CO)cc2)N1Cc1ccccc1C(F)(F)F,-2 (inactive)
8,[N-]=[N+]=NCc1ccccc1C[C@]1(C(=O)NCc2ccccc2)N=C(c2ccc(OCCCO)cc2)O[C@H]1c1ccccc1N=[N+]=[N-],0.378 (inactive)
9,COc1ccc([Si](C)(C)[C@@H]2[C@@H](CC(=O)N3CCC[C@H]3CO)O[C@]3(C(=O)N(Cc4cccc(N5CCC5=O)c4)c4ccccc43)[C@H]2C)cc1,-2.64 (inactive)
10,COc1ccc(CCNC(=O)[C@@H]2c3ccccc3C(=O)N(c3ccc(C)cn3)[C@H]2c2ccc(CO)cc2)cc1,-1.78 (inactive)
11,O=C(CS)NCCCCCNC(=O)[C@@H]1C[C@@H]2C(=O)N[C@@H](Cc3ccccc3)C(=O)N2[C@@H]1c1ccc(O)cc1,-2.5 (inactive)
12,C#C[C@@H](CC)O[Si](C#Cc1ccc(Oc2ccccc2)cc1)(C(C)C)C(C)C,-0.279 (inactive)
13,COCC(=C=CC[C@@H](O)c1ccccc1OCCO)CCO,-2.37 (inactive)
14,C=CCOC(=O)[C@H]1[C@@H]2C(=O)O[C@@H](c3ccccc3)[C@@H](c3ccccc3)N2[C@@H](c2ccc(OCCOC(=O)[C@H]3C[C@H]4C(=O)N5CCC[C@H]5C(=O)N4[C@H]3c3cccc(OCCO)c3)cc2)[C@]12C(=O)Nc1ccc(I)cc12,-1.27 (inactive)
15,CC(C)(C)OC(=O)CC[C@]1(C(=O)NCc2ccccc2)N=C(c2ccc(OCCCO)cc2)O[C@H]1c1ccccc1,-6.62 (inactive)
16,COCCOC(=O)N1C(=O)[C@@]2(c3cc(C#Cc4ccc(OC)cc4)ccc31)[C@H](c1ccc(O)cc1)N1[C@H](c3ccccc3)[C@H](c3ccccc3)OC(=O)[C@H]1[C@@H]2C(N)=O,-1.15 (inactive)
17,C=CCN1C(=O)[C@]2(O[C@H](CCn3cc(CCO)nn3)[C@@H]([Si](C)(C)c3ccc(OC)cc3)[C@@H]2C)c2cc(N3CCOC3=O)ccc21,-5.66 (inactive)
18,O=C1O[C@@H](c2ccccc2)[C@@H](c2ccccc2)N2[C@@H](c3ccc(O)cc3)[C@]3(C(=O)Nc4ccccc43)[C@@H](C(=O)O)[C@H]12,-4.72 (inactive)
